This note sets out measurements from PubChem BioAssay AID602332 (National Center for Advancing Translational Sciences (NCATS), 2012).

Values joined by “and” are separate entries in the source; they are usually repeats but may differ in a detail not shown here. Equal entries are not always repeated. About 75 (0.02%) of roughly 420,000 compounds were called active. This excerpt belongs to a sample that is enriched for actives. Unmarked numbers belong to inactive results. Calls follow the shape of the dose curve; as a rule, active = well fitted activation curve with a large enough effect; inconclusive = small, poorly fitted or top-dose-only effect; inactive = no such curve, though single readings can be large or run the other way.
Potency is read from the fitted curve at half-maximal effect.

The nature of this test: qHTS for Inducers of the Endoplasmic Reticulum Stress Response (ERSR) in Human Glioma: qHTS. Also: nearly all actives have a fitted effect of over 35% in size. As to activation: % of control where 0% means no effect. Particulars: U87-MG GRP78 promoter luciferase reporter, 16 h; activation: hits give high values. An excerpt:
Primary protein unfolding takes place for many diseases, including diabetes and hypoxia, , and triggers a reaction in the cells called ER stress response (ERSR). ). ERSR is designed as a repair mechanism, but ultimately leads to cell death via apoptosis if conditions triggering protein unfolding persist (1). The molecular clue to ERSR activation is the enhancement of the expression of key molecular chaperones, including the glucose regulated protein (GRP) 78. GRP78 is the main sensor for protein folding and the main actuator of the ERSR.
In a collaboration between the Southern Research Institute and the NIH Chemical Genomics Center, a cell based screen was developed that reliably uses GRP78 as a sensor to identify small molecules as inducers of ERSR. In resting conditions, GRP78 binds proteins and acts as a natural repressor. Once unfolded proteins are present in the ER, GRP78 releases some of the repressors and binds to the unfolded proteins. The release of the repressors executes the ERSR program. Using a human glioma cell line in a miniaturized, luminescent format, a high-throughput screen was developed to identify actuators of the ERSR.
(1) Soboloff, J. and S. A. Berger (2002). "Sustained ER Ca2+ depletion suppresses protein synthesis and induces activation-enhanced cell death in mast cells." J Biol Chem 277(16): 13812-20.
NIH Chemical Genomics Center [NCGC]
NIH Molecular Libraries Probe Centers Network [MLPCN]
Assay Submitter (PI): Maurizio Grimaldi, Southern Research Institute
Stable transfected human glioma cell line, U87-MG, are dispensed at density 1000 cells/well into Greiner white solid bottom 1536-well assay plates. Compounds are transferred via Kalypsys pin tool equipped with 1536-pin array (10nl slotted pins, V&P Scientific, San Diego, CA). The assay plates will be incubated for 16 hours and developed by adding appropriate quantities of the Promega Bright Glo reagent. The plates will be incubated at room temperature for 10 minutes prior to being transferred into a ViewLux high-throughput CCD imager (PerkinElmer), wherein end-point measurements of luminescence are acquired.
As to `O=S(O)S(=O)(=O)O`, the activation was -8.27%.
Same read-out and setting: next, `Cc1cc(C)cc(C#CC2C=CC(Oc3ccc(C4CCCC4)cc3)C(CO)O2)c1` (configuration not stated): -1.34%.
Still for that read-out and setting: next, `COCCN1CCN(C(=O)c2sc3ncnc(NCC4CCCO4)c3c2C)CC1` (configuration not stated): -1.15%.
In the case of `COC(=O)C1CCCCN1Cc1ccc2c(c1)CN(Cc1cc(OC)c3c(c1)OCO3)CCO2` (configuration not stated), the activation is 0.195%.
On to `C/C(CCN1CCCCc2nc(C)c(C)cc21)=N\O[C@@H](C)c1cn([C@@H]2COC[C@@H]2O)nn1`, for which the activation was -4.19%.
For the molecule `CO[C@H]1[C@H](NC(=O)C(C)C)c2ccccc2C12CCN(Cc1cnc(N(C)C)s1)CC2`, the activation was -3.14%.
The same measure, in the same setting: next, `N#Cc1cccc(-c2ccc3ncnc(NCc4cccs4)c3c2)c1`: -10.9%; `CC(=O)OCC1OC(C#CCCCc2ccccc2)C=CC1OC(C)=O` (configuration not stated): -2.84% and 1.87%; `CN1CCCCCC1C(=O)NCCN1Cc2ccccc2OC(c2ccsc2)C1` (configuration not stated): -4.87%.
Still for that read-out and setting: next, `O=C1C[C@H]2C=CCc3cccc(c32)CN1Cc1ccccc1`: -0.186%; `CCOC(=O)N1CCN(Cc2ccc3c(c2)CN(C(=O)c2cccc(-n4cccn4)c2)CCO3)CC1`: -2.17%.
As for `C=C(C)C1CC=C(C)C(O)C1` (configuration not stated), the Potency is 11.2 µM (active).
Regarding `COc1ccc2c(c1)CCc1cnc(-n3ncc(C(=O)NCCN4CCOCC4)c3C)nc1-2`, the activation is 5.73%.
Turning to `CCCCC(=O)OCC(=O)[C@H]1[C@H](C)C[C@@H]2[C@@H]3C[C@@H](F)C4=CC(=O)C=C[C@]4(C)[C@@]3(F)[C@@H](O)C[C@@]21C`, the activation was -0.711%.
Same read-out and setting: next, `COc1cc(=O)n2c(c1C(=O)NCc1ccco1)CCN(Cc1ccccc1)CC2`: -4.45%.
The same measure, in the same setting: in the case of `c1ccc2c(Nc3ccncc3)nc(-c3ccc4c(c3)OCO4)nc2c1` it was -6.62%; in that of `COC(=O)[C@@H]1C[C@H](NC(=O)c2ccccc2C(F)(F)F)CN1Cc1cccc(O)c1`, -4.69%.
The same measure, in the same setting: next, `CCC1(C2CCN(C(=O)c3cccc(F)c3F)CC2)NC(=O)N(CCc2scnc2C)C1=O` (configuration not stated): -1.9%; `COc1ccc(C(=O)N2CCC3(CCCN(C(c4ccccc4)c4ccccc4)C3)CC2)cc1`: -2.87%; `CC(=O)Oc1c2c(c3c(c1CC=C(C)C)O[C@@]14C(=CC5CC1C(C)(C)OC4(C/C=C(\C)C(=O)O)C5=O)C3=O)OC(C)(CCC=C(C)C)C=C2` (some centres not stated): -12.4%.
`CC[C@H](C)[C@H](NC(=O)[C@H](Cc1ccc(O)cc1)NC(=O)[C@@H](NC(=O)[C@H](CCCN=C(N)N)NC(=O)[C@@H](N)CC(=O)O)C(C)C)C(=O)N[C@@H](Cc1cnc[nH]1)C(=O)N1CCC[C@H]1C(=O)N[C@@H](Cc1ccccc1)C(=O)O`: the activation was -0.592%.
The same measure, in the same setting: in the case of `O=C1OC(C(O)CO)C(O)=C1O` (configuration not stated) it was -2.25%.
On the same count and under the same terms, next, `c1ccc(CN2CCN(Cc3ccc4c(c3)CN(Cc3c[nH]c5ccccc35)CCO4)CC2)nc1`: -3.67%.
Still for that read-out and setting: next, `O=c1c(O)c(-c2ccc(O)cc2)oc2ccccc12`: -1.19%; `CC(C)N1C[C@@H](NCc2ccccc2O)C[C@H]1C(=O)N1CCN(c2cccc(C(F)(F)F)c2)CC1`: -4.06%; `COCC(=O)Nc1cc(C(=O)N2CCCC(c3ccccc3)CC2)c2c(c1)nc(-c1ccncc1)n2C` (configuration not stated): 1.99%.
As for `Cc1cc2oc(=O)cc(-c3ccccc3)c2c(C)c1/C=C/c1ccc(F)cc1`, the activation was -1.4%.
As to `CC1O[C@@H](Oc2c(-c3ccc(O)c(O)c3)oc3cc(O)cc(O)c3c2=O)C(O)C(O)C1O` (some centres not stated), the activation is -2.63%.
Still for that read-out and setting: next, `CCOC(=O)Cc1cccc(-c2cc(CCCCCCc3ccc(O[C@H]4O[C@H](COC(C)=O)[C@@H](OC(C)=O)[C@H](OC(C)=O)[C@@H]4OC(C)=O)c(-c4cccc(CC(=O)OCC)c4)c3)ccc2O[C@H]2O[C@H](COC(C)=O)[C@@H](OC(C)=O)[C@H](OC(C)=O)[C@@H]2OC(C)=O)c1`: -3.38%.
Consider `NNc1nnc(Cc2ccncc2)c2ccccc12`, for which the activation is -5.05%.
Still for that read-out and setting: next, `CN1CC(O)c2cc(N=NC(N)=O)c(O)cc21` (configuration not stated): 4.72%; `C=C(C)C1CC=C(CO)CC1` (configuration not stated): -1.71%.
For `C=C1C(=O)C23C(O)C1CCC2[C@]12COC3(O)C(O)C1C(C)(C)CC[C@H]2O` (some centres not stated), the activation is -12.5%.
Same read-out and setting: in the case of `Cc1cnc(C)c(-c2cc(F)c3c(c2)CC(CNC(=O)c2cccc(Cn4cccn4)c2)O3)n1` (configuration not stated) it was -2.2%.
The same measure, in the same setting: next, `CO[C@@H]1COC(=O)C/C=C\[C@H](C)[C@@H](NS(=O)(=O)c2ccc(C)cc2)COC(=O)C/C=C\[C@@H]1C`: -3.94% and -2.29%; `CCCCc1nn(-c2ccccc2C(F)(F)F)c(=O)n1Cc1ccc(-c2ccccc2S(=O)(=O)NC(=O)c2sccc2C)cc1`: -2.91%.
With `Cc1ccc2c(C)nc(N3CCCC(C(=O)NC(C)(C)CO)C3)nc2c1` (configuration not stated), the activation is -2.4%.
In the case of `COc1ccccc1C(=O)N[C@@H]1c2ccccc2C2(CCN(Cc3nc(C(C)C)cs3)CC2)[C@H]1O`, the activation is -7.22%.
Same read-out and setting: in the case of `C[C@@H]1O[C@@H](OC[C@H]2O[C@@H](Oc3cc(O)c4c(c3)O[C@H](c3ccc(O)c(O)c3)CC4=O)[C@H](O)[C@@H](O)[C@@H]2O)[C@H](O)[C@H](O)[C@H]1O` it was -3.44%; in that of `C=C1/C(=C\C=C2\CCCC3(C)C2CCC3C(C)/C=C/C(O)C2CC2)CC(O)CC1O` (configuration not stated), -9.49%; in that of `O=C(c1cccc(Cn2cccn2)c1)N1CCOc2c(cc(-c3csc4ccccc34)cc2OC2CCOC2)C1` (configuration not stated), -1.78%.
The same measure, in the same setting: next, `O=C(O)c1ccc(/C=C2/SC(=S)N(c3cccc(C(F)(F)F)c3)C2=O)cc1`: 2.71%; `Cc1ccc(C(=O)Nc2cccc(-c3nc(CNC(=O)c4ccccc4-n4cccn4)c(C)o3)c2)s1`: -4.42%; `COc1ccccc1-c1ccnc(-n2ncc(C(=O)NCCCN3CCOCC3)c2C)n1`: -5.22%.
Still for that read-out and setting: in the case of `Cc1c(S(=O)(=O)O)oc2c1C(=O)C(=O)c1c-2ccc2c1CCCC2(C)C` it was -3.94%; in that of `CO/N=C(\C(=O)N[C@@H]1C(=O)N2C(C(=O)O)=C(Cn3nnc(C)n3)CS[C@H]12)c1csc(N)n1`, -1.86%; in that of `Cc1ncc2c(c1CNS(=O)(=O)N(C)C)CCN(C(=O)c1ccccc1F)C2`, -3.66%.
On to `O=C1OCCC=C1[C@@H](O)CCc1ccccc1`, for which the activation was 3.05%.
Same read-out and setting: next, `O=C(NCC1(N2CCCCC2)CCCCC1)c1ccc(NS(=O)(=O)c2ccc(F)cc2)cc1`: -3.09%.
Consider `COc1ccc(CCNc2ncnc3sc(C(=O)N4CCCC4)c(C)c23)cc1OC`, for which the activation was -0.648%.
In the case of `CCCC(=O)O[C@]1(C(=O)COC(=O)CC)CC[C@@H]2[C@@H]3CCC4=CC(=O)CC[C@]4(C)[C@H]3[C@@H](O)C[C@@]21C`, the activation is -2.74%.
Same read-out and setting: in the case of `O=C1CCN(Cc2ccc(-c3ccccc3)cc2)CCN1Cc1ccccn1` it was 2.1%; in that of `CN(Cc1cccc2ncccc12)C(=O)c1cnn(-c2nccc(-c3ccccc3F)n2)c1C1CC1`, -10.9%.
On the same count and under the same terms, in the case of `CNCCCOc1cc2nc(N3CCCN(C)CC3)nc(NC3CCN(C)CC3)c2cc1OC` it was -4.57%; in that of `CO[C@H]1COC(=O)[C@@H](OCc2ccccc2)/C=C\[C@H](C)[C@@H](OC)COC(=O)[C@H](OCc2ccccc2)/C=C\[C@@H]1C`, -0.0422%.
The same measure, in the same setting: next, `N[C@@H](C(=O)O)c1ccc(P(=O)(O)O)cc1`: -4.34%.
Take `COc1ccc(CN2CCOc3c(cc(-c4ncc(C(F)(F)F)cc4Cl)cc3OCC3CCCO3)C2)c(O)c1` (configuration not stated): the activation is -0.626%.
Still for that read-out and setting: next, `CCCN(CC)[C@@H](CC)C(=O)Nc1c(C)cccc1C`: -4.31%.
Same read-out and setting: in the case of `Cc1cc(C(=O)NCC2Cc3cccc(-c4cncnc4)c3O2)c(C)o1` (configuration not stated) it was -0.609%.
Same read-out and setting: next, `O=C(CN1Cc2ccccc2OC(c2ccccc2)C1)N1CCCCC1c1cccnc1` (configuration not stated): 0.385%.
`CCOC(=O)N1CCC(N2CCOc3ccc(CN4CCC(O)(c5cccnc5)CC4)cc3C2)CC1`: the activation is -2.68%.
Still for that read-out and setting: in the case of `CC(CCC(=O)O)C1CCC2C3C(O)C[C@@H]4CC(O)CC[C@@]4(C)C3CC[C@@]12C` (some centres not stated) it was -5.26% and -4.28%.
Same read-out and setting: next, `CC(C)c1cc(C(=O)N2CCOc3ccc(CN4CCC(Oc5cccnc5)CC4)cc3C2)n[nH]1`: -4.01%; `Cc1oc(-c2cccc(NC(=O)c3ccccc3)c2)nc1CNC(=O)c1cnc2ccccn2c1=O`: -3.8%; `CC(=O)Nc1cc(C(=O)N2CCc3c(Cl)cccc3C2)cc2ncn(CCc3ccccn3)c12`: -1.89%.
The same measure, in the same setting: in the case of `Cc1cc(C)cc(CN2CCc3nnc(C(NS(C)(=O)=O)C(C)C)n3CC2)c1` (configuration not stated) it was -4.09%; in that of `O=C(NCC1Cc2cc(F)cc(-c3cnccn3)c2O1)C1COc2ccccc2O1` (configuration not stated), -2.7%.
On to `CO[C@@]12[C@@H](COC(N)=O)C3=C(C(=O)C(C)=C(N)C3=O)N1C[C@@H]1N[C@@H]12`, for which the activation was -2.04%.
Consider `COc1cc(=O)n2c(c1C(=O)N(C)Cc1nccs1)CCN(Cc1ccc(Cl)cc1)CC2`, for which the activation is -5.15%.
Turning to `CC(=O)Nc1ccccc1-c1nc(CNC(=O)c2ccc(Cl)cc2)c(C)o1`, the activation is -2.78%.
The same measure, in the same setting: next, `COc1cc(-c2cccnc2)cc2c1OCCN(C(=O)Cc1csc(C)n1)C2`: -6.23%; `COC(=O)[C@@H]1CC[C@H](C)[C@@H](c2ccc(C)cc2)N1C(=O)c1ccc(/C=N\O[C@@H](C)c2cn([C@H](CO)Cc3ccccc3)nn2)cc1`: -4.74% and -2.82%.
